Screens deposited in PubChem BioAssay by Sanford-Burnham Center for Chemical Genomics.
SENP8 block-1: SENP8 (human) protease inhibition | Q96LD8 | recombinant SENP8, Nedd8 substrate fluorescence | inhibition, % at 20 µM | 360,000 compounds, 0.64% hits | AID 602440; in the data active = inhibition mostly above about 40%, no sharp cut-off; inactive = mostly below about 27%
SENP8 block-2: SENP8 protease inhibition | AID 2540 | Q96LD8 | purified SENP8, Z-RLRGG-aminoluciferin cleavage, luminescence | 330,000 compounds, 1.2% hits | inhibition, % at 10 µM; in the data active = inhibition above about 50%
SENP6 inh: blocks the human protease SENP6; Recombinant SENP6 catalytic domain, aminoluciferin luminescence; 330,000 compounds, 1.8% hits; AID 2599; inhibition, % at 10 µM;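 active = inhibition above about 50% at the single tested dose, limit read from the data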;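 also: plate controls were DMSO wells with enzyme for no effect and DMSO wells lacking enzyme for full effect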
Target sequence (Q9GZR1 628-1112 limits assumed): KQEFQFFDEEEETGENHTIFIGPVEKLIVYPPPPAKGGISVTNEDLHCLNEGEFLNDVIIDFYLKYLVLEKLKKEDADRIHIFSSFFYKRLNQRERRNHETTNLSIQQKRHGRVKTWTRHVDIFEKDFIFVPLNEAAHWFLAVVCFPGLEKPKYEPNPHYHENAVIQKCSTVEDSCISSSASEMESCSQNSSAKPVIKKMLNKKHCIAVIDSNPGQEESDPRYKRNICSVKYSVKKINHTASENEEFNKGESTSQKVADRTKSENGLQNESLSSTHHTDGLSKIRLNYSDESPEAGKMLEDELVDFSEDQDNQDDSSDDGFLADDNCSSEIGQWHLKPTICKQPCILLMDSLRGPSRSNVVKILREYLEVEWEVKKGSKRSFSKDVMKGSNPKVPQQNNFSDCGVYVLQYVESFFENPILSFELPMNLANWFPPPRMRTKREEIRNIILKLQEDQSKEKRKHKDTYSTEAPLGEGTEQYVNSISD
TRAIL sens C8: caspase-8 TRAIL sensitization; inhibition (viability loss, TRAIL sensitization), % at 10 µM; 360,000 compounds, 1% hits; NB7+C8 cells + TRAIL, ATPlite viability luminescence; AID 624354;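 active = compounds causing at least 50% loss of cell viability in the single-dose screen, relative to plate controls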
SENP7 inh: blocks the human protease SENP7; Q9BQF6; recombinant SENP7, Z-RLRGG-aminoluciferin luminescence, 40 min; inhibition, % at 5 µM; 330,000 compounds, 1.5% hits; AID 434973;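 active = inhibition above about 50% at the single test dose, limit read from the data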;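 also: plate controls were DMSO with enzyme for no effect and no enzyme buffer wells for full effect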
PPC-1+TRAIL kill: PPC-1 cancer cell killing with TRAIL present; PPC-1 cells + TRAIL, ATPLite viability luminescence; cell killing (% activity), % at 4 µM or 5 µM; AID 1443; 220,000 compounds, 0.41% hits;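 active = cell killing above 50% in the first pass at 4 µM, then a duplicate retest at 5 µM averaging 50% or more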;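 also: plate controls were cells with TRAIL plus DMSO for no effect and medium-only wells lacking cells for full effect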
SENP8 conf: human SENP8 inhibition, confirmed; shares compounds with SENP7 inh; Recombinant SENP8, Z-RLRGG-aminoluciferin luminescence, 60 min; inhibition, % at 12.5 µM; 6,200 compounds, 40% hits; AID 488912;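 active = mean inhibition across replicates above about 50%, limit read from the data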
SENP6 confirm: confirmation of human SENP6 protease inhibitors; shares compounds with SENP7 inh; recombinant SENP6, Z-RLRGG-aminoluciferin luminescence; inhibition, % at 12.5 µM; 6,200 compounds, 58% hits; AID 488915
SENP7 confirm: human SENP7 inhibition, confirmed. shares compounds with SENP7 inh. recombinant SENP7, Z-RLRGG-aminoluciferin luminescence, 40 min. inhibition, % at 12.5 µM. 6,200 compounds, 69% hits
Casp3 select: caspase-3 inhibition (SENP selectivity assay) | shares compounds with SENP7 inh | purified caspase-3, Z-DEVD-aminoluciferin luminescence, 60 min | inhibition, % at 12.5 µM | 6,200 compounds, 60% hits | AID 488918;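 active = mean inhibition above about 50%, limit read from the data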;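 also: plate controls were enzyme with DMSO for no effect and wells without caspase-3 for full effect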
SENP luc ctr: interferes with luciferase luminescence in SENP counter-screen | shares compounds with SENP7 inh | Pre-incubated SENP8/Z-RLRGG-aminoluciferin, luciferase luminescence interference | inhibition, % at 12.5 µM | 6,200 compounds, 39% hits | AID 488919;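 active = mean inhibition above about 50% when retested at one dose, limit read from the data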;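 also: plate controls were DMSO wells with completed reaction for no effect and substrate without enzyme for full effect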
The depositor's hits bear a star; · = not tested or not shown. Rows were chosen to be rich in hits. Some 3% of all compounds tested hit in one or more screens of this group.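 The calls were made as follows, unless noted: active = mean inhibition above about 50% in the one-dose retest (limit read from the data); inactive = the rest.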

SMILES | SENP8 block-1 | SENP8 block-2 | SENP6 inh | TRAIL sens C8 | SENP7 inh | PPC-1+TRAIL kill | SENP8 conf | SENP6 confirm | SENP7 confirm | Casp3 select | SENP luc ctr
COC(=O)c1sc(-c2ccc(Cl)cc2)cc1N | -305 | 63* | 81* | 11 | 68* | 10 | 54* | 69* | 91* | 44 | 15
Cc1cccc(/C=N/NC(=O)c2ccc3c(c2)OCCO3)c1O | 11 | 94* | 94* | 76* | 97* | · | 96* | 98* | 103* | 94* | 66*
CCCCN1C(=O)C(=Nc2cccc3cnccc23)c2ccccc21 | -398 | 11 | 87* | -1 | 81* | 16 | -10 | -3 | -7 | -2 | -7
CCN1CCN(C(=O)c2ccc(-c3nc4ccccc4s3)s2)CC1 | -319 | 40 | 61* | 24 | 47 | 10 | 56* | 52* | 82* | 69* | 19
CN(C)c1ccc(C2NC(=O)c3ccccc3N2)cc1 (stereo not given) | -272 | 87* | 91* | 65* | 93* | · | 13 | 6 | 2 | 13 | 15
C=C(C)C(O)CC/C(C)=C/Cc1c(O)ccc(C(=O)/C=C/c2ccc(O)cc2)c1O (stereo not given) | 36 | 90* | 88* | 48 | 65* | · | 97* | 96* | 99* | 37 | 39
O=C(Nc1ccc(S(=O)(=O)N2CCCCCC2)cc1)c1[nH]ncc1[N+](=O)[O-] | 10 | 75* | 75* | 36 | 41 | · | -7 | 72* | 90* | 65* | 78*
Cc1ccc(NC(=O)CCC(=O)NNC(=O)c2cccs2)c(C)c1 | 18 | -5 | 2 | -3 | -2 | 15 | · | · | · | · | ·
Nc1nonc1N/N=C\c1ccccc1 | 11 | -3 | -19 | 0 | 8 | 0 | · | · | · | · | ·
C/C(=N\OCc1ccc(C#N)cc1)c1ccccc1 | 4 | 79* | 89* | 3 | 80* | 6 | 82* | 86* | 97* | 77* | 68*
CN1CCc2nc(SCC(=O)Nc3cccc(F)c3)c(C#N)c(-c3cccs3)c2C1 | 34 | 57* | 77* | -10 | 60* | 25 | 1 | 0 | -4 | -2 | -8
COc1cccc(C(=O)Nc2ccc3[nH]ncc3c2)c1 | 15 | 16 | 17 | 44 | 6 | · | · | · | · | · | ·
C[C@H](CO)N1C[C@H](C)[C@H](CN(C)C(=O)Nc2cccc(C(F)(F)F)c2)OCc2cnnn2CCCC1=O | -4 | · | · | -11 | · | · | · | · | · | · | ·
Cc1cc2c(cc1C)C(=O)NC(C)(C)C2 | 6 | -4 | -1 | -9 | 59* | 11 | 6 | 6 | 2 | 1 | -3
CCOC(=O)Cc1csc(NC(=S)NC(=O)c2ccccc2)n1 | -12 | -3 | -9 | 35 | 3 | -3 | · | · | · | · | ·
COCCNC(=O)c1ccc2c3n(nc2c1)-c1ccc(C)cc1CO3 | -266 | -3 | -6 | 30 | 4 | 43 | · | · | · | · | ·
Nc1ncnc2c1ncn2[C@@H]1O[C@H](CCC(=O)NCc2ccccc2)[C@@H](O)[C@H]1O | 15 | · | · | -9 | · | · | · | · | · | · | ·
CCOc1ccc2c(c1)S/C(=C\c1cccs1)C(=O)N2 | 11 | -12 | -9 | -23 | 2 | 5 | · | · | · | · | ·
Cc1ccc(-c2csc(C(C#N)=C3CCCC3)n2)cc1 | 16 | -8 | 5 | 21 | 5 | 7 | · | · | · | · | ·
COc1ccc(Nc2nc(N)nc(CN3CCOCC3)n2)cc1 | 37 | -7 | -15 | 5 | -4 | 23 | · | · | · | · | ·
CC(C)(C)Cc1c(-c2ccc(F)cc2)nc2ccc(Br)cn12 | 16 | · | · | 8 | · | · | · | · | · | · | ·
